Screening data (PubChem)
HCV inh: blocks hepatitis C virus. Huh7.5.1 HCVcc-Cre infection, luciferase reporter, 44 h. Potency, µM (highest dose often 41.8 µM), for the others: top-dose activity change, negative = inhibition, most hits filed as inhibitors. 3.4% of 340,000 active. AID 651820; also: potency is read from the fitted curve at half-maximal effect
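Cells (1,000/well) were plated 4 h before compound, then infected with HCVcc-Cre virus (~0.5 moi). After 44 h further culture, infection was read as luciferase luminescence following a 15 min substrate incubation at room temperature.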
HCMV inh: blocks human cytomegalovirus replication; HFF cells, HCMV-luciferase reporter, 72 h; stronger effect = lower value; activity change, negative = inhibition, % at 57.5 µM; 4.5% of 410,000 active; AID 1259415; in the data active = activity change below about -60%; inconclusive = no clear call, values can overlap the other calls; inactive = above about -39%
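Luciferase read-out from HCMV-luciferase-infected HFFs (MOI 1 PFU/cell) 72 h post infection at 37C; compounds added after 16 h cell attachment; activity normalized between buffer-only basal and Salinomycin (10uM) inhibitor controls.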
Pf growth 96h: P. falciparum growth inhibition at 96 hours. P. falciparum luciferase reporter growth, 96 h. Potency, µM (top dose mostly 28.7 µM), for inactives: at the highest dose activity change, negative = inhibition, hits mostly inhibitors. 6.9% of 320,000 active. AID 504834; also: potency is read from the fitted curve at half-maximal effect
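Readout is luminescence from an integrated firefly luciferase in P. falciparum. Red cells, 2% hematocrit and 0.05% parasitemia final, were cultured with compound through two parasite generations (96 hours) at 37 C, 5% CO2.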
Pf growth 48h: inhibits P. falciparum growth in the first generation, 48 h | P. falciparum luciferase growth in erythrocytes, 48 h | Potency, µM (doses to about 28.7 µM), inactives show at the top dose activity change, negative = inhibition, actives largely listed as inhibitors | 5.9% of 310,000 active; also: potency is read from the fitted curve at half-maximal effect
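Luciferase-expressing P. falciparum in infected erythrocytes (2% hematocrit, 0.1% parasitemia final) in RPMI 1640/0.5% Albumax were exposed to compound for 48 hours at 37 C, 5% CO2; growth read as luminescence.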
* hit, by the source's call; i = inactive; ? = inconclusive; . = no result shown. The list is not random: actives were taken first. Their share in the collection is about 13%. Unless noted, calls follow the shape of the dose curve; as a rule, active = well fitted inhibition curve with a large enough effect; inconclusive = small, poorly fitted or top-dose-only effect, or another doubt; inactive = no such curve, though single readings can be large or run the other way. % is scaled to controls: 0 for no effect and ±100 for the full control effect.

SMILES	HCV inh	HCMV inh	Pf growth 96h	Pf growth 48h
CCN(CC)CCNC(=O)c1cc2cc(Br)ccc2s1	12.6µM*	4.0	?	55.1%
CC(C)(C)S(=O)(=O)c1ccccc1C(=O)O	9.7%	12.9	9.28µM*	158.9%
CCc1ccc(-n2c(=O)c3sc4ccccc4c3n(CC(=O)NCc3ccccc3)c2=O)cc1	.	-5.4	.	.
Cc1cccc(-c2ccc(O)cc2CN2CCN(c3ncc(Cc4ccccc4)cn3)CC2)c1	.	3.9	.	.
O=C(OCC(=O)N1CCc2ccccc2C1)c1cccs1	1.5%	-24.7	-6.9%	1.47µM*
O=C(NNC(=O)c1ccccc1Br)c1ccncc1	3.4%	-64.6*	10.4µM*	24.1%
O=C(Nc1ccccc1Cl)N[C@H]1CC[C@@]23CCCN2C(=O)CCC[C@H]3C1Cc1ccccc1 (some centres undefined)	.	-11.8	.	.
O=C(Nc1ccccc1N1CCCCC1)c1cc(S(=O)(=O)N2CCOCC2)ccc1Cl	?	-18.3	?	?
O=C(N/N=C/c1ccccn1)c1ccc(Cl)c(Cl)c1	.	17.1	?	14.7µM*
CCN(C(=O)c1cc2c(=O)oc3ccc(C)cc3c2s1)c1ccccc1C	.	12.9	.	.
CCCn1c(N2CCN(Cc3ccc(Cl)cc3)CC2)nc2ccccc21	12.6µM*	-13.7	29.1%	?
Cc1cc(NC(=O)CSc2nc3c(c(=O)n2Cc2ccccc2)SC(C)C3)no1 (centres undefined)	20.0%	-10.0	1.47µM*	1.85µM*
CC(C)NC(=O)CC1(C)N=C(c2cccc3ccccc23)N(C)O1 (centres undefined)	.	-12.2	.	.
OC[C@H]1O[C@@](CO)(O[C@H]2O[C@H](CO)[C@@H](O)[C@H](O)[C@H]2O)[C@@H](O)[C@@H]1O	.	.	-12.7%	-5.0%
Oc1ccc2ccccc2c1N=Nc1ccccn1	8.91µM*	-97.7*	6.57µM*	?
COc1ccc(-n2ncc3c(N4CCN(c5cc(C)ccc5C)CC4)ncnc32)cc1	11.2%	73.4	?	.
CCCC(=O)NC(c1ccc(N(C)C)cc1)c1ccc2cccnc2c1O (centres undefined)	3.16µM*	-98.2*	-21.9%	6.57µM*
O=C(c1ccccc1)c1ccc(N2CCN(C(=O)c3cccc(F)c3F)CC2)c(F)c1	12.6µM*	-22.3	-102.1%	?
CCOC(=O)c1ccccc1NC(=O)Cn1c(=O)n(Cc2nc(-c3ccccc3)no2)c(=O)c2ccccc21	.	35.3	.	.
c1ccc(-c2nnc(NC3=NCCC3)o2)cc1	27.5%	23.3	42.3%	70.7%
CCOc1c(Br)cc(C2CC(=O)Nc3cc(OC)c(OC)cc32)cc1OC (centres undefined)	?	13.4	161.5%	?
CN(C)/C=C/C(=O)c1ccc2noc(-c3ccccc3)c2c1	?	-62.7*	18.0%	-0.5%
Cc1cccc(OCCCn2c(CCNC(=O)C3CCCCC3)nc3ccccc32)c1	.	-14.9	.	.
Cc1cc(NC(=O)c2cccs2)cc(-c2nc3cc(Cl)ccc3o2)c1O	.	-11.3	.	.
CCOC(=O)c1cc(C)n(CC2CCC(C(=O)Nc3cc(OC)cc(OC)c3)CC2)c1C (centres undefined)	.	27.0	.	.
SMILES	HCV inh	HCMV inh	Pf growth 96h	Pf growth 48h
COc1cccc2sc(N(C)c3ccccc3)nc12	25.1µM*	38.4	-6.0%	.
CCC(=O)c1ccc(OCC(=O)NCC2(N3CCCCC3)CCCCC2)cc1	-2.6%	-19.2	4.65µM*	-7.8%
CC(C)(C)n1ncc2c(=O)n(Cc3ccccc3Br)cnc21	.	?	?	2.94µM*
CCN(CC)CCNC(=O)c1c(C)[nH]c(/C=C2\C(=O)Nc3ccc(F)cc32)c1C	.	.	2.69µM*	2.13µM*
O=C1NC(Cc2ccc(O)cc2)c2nc3ccc(F)cc3c(=O)n2-c2cc3ccccc3cc21 (centres undefined)	.	-100.8*	.	.
COc1ccc(C2SCC(=O)Nc3c2c(C)nn3-c2ccccc2)cc1 (centres undefined)	-25.6%	19.7	-7.0%	.
Cc1cc(C)c(NC(=O)CS(=O)CC(=O)NCCN2CCCCCC2)c(C)c1 (centres undefined)	2.8%	7.3	17.0%	-8.6%
CCn1c(Nc2ccccc2Cl)nc2ccccc21	-23.4%	-6.0	i	?
CSc1nnc(Cc2sc(-c3ccccc3)nc2-c2ccccc2)o1	?	10.3	0.2%	.
Cc1ccc(NC(=O)N(Cc2ccco2)C(C)c2ccco2)cc1C (centres undefined)	-6.0%	-38.0	?	?
COc1cc(OC)c(C(=O)NNC(=S)NC2CCCCC2)cc1OC	0.3%	?	0.0%	2.8%
